Measured values from the supplement of paper PMC13172266.
Structures can show the parent of a compound that is named as a salt.

The molecules below were run on U2932 TK216-resistant clone 3 (assay: cell proliferation relative to vehicle (% of vehicle); higher = less growth inhibition). Details: 50 nM; 72 h.
Outline: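 Parental U2932 cells (ABC-DLBCL) and two clones made resistant to an ETS-targeting agent by almost a year of repeated exposure were treated for 72 h with 348 targeted inhibitors at 500 nM or 50 nM. MTT was then applied for 4 h, the reaction was stopped with 25% SDS, and absorbance was measured on a Cytation 3. Values express proliferation as percent of proliferating cells compared with DMSO vehicle.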
`CCCCCOC(=O)Nc1nc(=O)n([C@@H]2O[C@H](C)[C@@H](O)[C@H]2O)cc1F` [Capecitabine] gave a cell proliferation of 104. `C[C@H](Nc1ncnc2nc[nH]c12)c1cc2cccc(Cl)c2c(=O)n1-c1ccccc1` gave a cell proliferation of 95.6. `Cc1cc(Nc2cc(N3CCN(C)CC3)nc(/C=C/c3ccccc3)n2)n[nH]1` [ENMD-2076 L-(+)-Tartaric acid] was tested, and the cell proliferation was 105. `Cn1cc(CNCC2CCN(c3ncc(C(=O)NO)cn3)CC2)c2ccccc21` was tested, and the cell proliferation was 11.4. Work on `Cc1ccc(C(=O)N(CCCN)[C@@H](c2nc3cc(Cl)ccc3c(=O)n2Cc2ccccc2)C(C)C)cc1` yielded a cell proliferation of 7.24. With `NCC(=O)Nc1ccc(-n2nc(C(F)(F)F)cc2-c2ccc3c(ccc4ccccc43)c2)cc1` the cell proliferation was 95.3. `CC[C@@]1(O)C(=O)OCc2c1cc1n(c2=O)Cc2cc3c(CN(C)C)c(O)ccc3nc2-1` [Topotecan HCl] was tested, and the cell proliferation was 12.8. For `COc1ccc(S(=O)(=O)N(CCO)c2ccccc2CN(C)C/C=C/c2ccc(Cl)cc2)cc1` [KN-93 Phosphate], the cell proliferation was 105. Work on `CC[C@@H]1C(=O)N(C)c2cnc(Nc3ccc(C(=O)NC4CCN(C)CC4)cc3OC)nc2N1C1CCCC1` yielded a cell proliferation of 16.2. With `CC(C)(C)c1nc(-c2cccc(NS(=O)(=O)c3c(F)cccc3F)c2F)c(-c2ccnc(N)n2)s1` the cell proliferation was 106. `CC(C)CCN1c2nc(Nc3cc(F)c(O)c(F)c3)ncc2N(C)C(=O)C1C` (centres undefined) gave a cell proliferation of 106. `CN1C(=O)C(Cc2c[nH]c3ccccc23)NC1=S` (centres undefined) [Necrostatin-1] showed a cell proliferation of 95.6. Work on `CN(CCOc1ccc(CC2SC(=O)NC2=O)cc1)c1ccccn1` (centres undefined) [Rosiglitazone] yielded a cell proliferation of 98.8. `CC(C)C[C@H](NC(=O)[C@H](CCc1ccccc1)NC(=O)CN1CCOCC1)C(=O)N[C@@H](Cc1ccccc1)C(=O)N[C@@H](CC(C)C)C(=O)[C@@]1(C)CO1` [Carfilzomib (PR-171)] gave a cell proliferation of -2.24. Molecule `Cn1cc(-c2ccc3c(c2)CCN3C(=O)Cc2cccc(C(F)(F)F)c2)c2c(N)ncnc21` has a cell proliferation of 108. With `Cc1cc(C(C)Nc2ccccc2)c2nc(N3CCOCC3)cc(=O)n2c1` (centres undefined) the cell proliferation was 105. With `Oc1nc(-c2ccc(C(F)(F)F)cc2)nc2c1CSCC2` the cell proliferation was 111. In the case of `Cn1cnc([N+](=O)[O-])c1Sc1ncnc2[nH]cnc12` [Azathioprine], the cell proliferation is reported as 103. `Cn1cncc1[C@@](N)(c1ccc(Cl)cc1)c1ccc2c(c1)c(-c1cccc(Cl)c1)cc(=O)n2C` [Tipifarnib] showed a cell proliferation of 71.5. `CO[C@@H](C(=O)N1Cc2[nH]nc(NC(=O)c3ccc(N4CCN(C)CC4)cc3)c2C1)c1ccccc1` was tested, and the cell proliferation was 77.8. `CC(C)(C)c1cc(NC(=O)Nc2ccc(-c3cn4c(n3)sc3cc(OCCN5CCOCC5)ccc34)cc2)no1` [Quizartinib (AC220)] was tested, and the cell proliferation was 95. `O=C(NCCCNc1nc(Nc2cccc(NC(=O)N3CCCC3)c2)ncc1I)c1cccs1` showed a cell proliferation of 99.5. Molecule `N#C/C(=C(/N)Sc1ccc(N)cc1)c1ccccc1C(F)(F)F` has a cell proliferation of 90.8. `Oc1ccc(-c2nc(-c3ccc(F)cc3)c(-c3ccncc3)[nH]2)cc1` showed a cell proliferation of 96.2. `COc1ccc(F)c(F)c1C(=O)c1cnc(NC2CCN(S(C)(=O)=O)CC2)nc1N` gave a cell proliferation of 89.4. Molecule `Cc1nc(-c2ccc(OCC(C)C)c(C#N)c2)sc1C(=O)O` [Febuxostat] has a cell proliferation of 106. Molecule `COc1cccc(-c2cc(F)ccc2C2Cc3nc(N)nc(C)c3C(=O)N2)n1` (centres undefined) has a cell proliferation of 22.6. `CC(C)C(=O)Nc1ccc([N+](=O)[O-])c(C(F)(F)F)c1` [Flutamide] gave a cell proliferation of 97.2. Work on `CN(C)CCOc1ccc(-c2nc(-c3ccncc3)c(-c3ccc4c(c3)CC/C4=N\O)[nH]2)cc1` yielded a cell proliferation of 96.6. Molecule `Nc1nc(F)nc2c1ncn2[C@@H]1O[C@H](COP(=O)(O)O)[C@@H](O)[C@@H]1O` [Fludarabine Phosphate] has a cell proliferation of 103. With `COc1ccc(C2=N[C@@H](c3ccc(Cl)cc3)[C@@H](c3ccc(Cl)cc3)N2C(=O)N2CCNC(=O)C2)c(OC(C)C)c1` [Nutlin-3a] the cell proliferation was 99.8. `CCS(=O)(=O)N1CC(CC#N)(n2cc(-c3ncnc4[nH]ccc34)cn2)C1` gave a cell proliferation of 111. For `CCc1nc(-c2cccc(C)c2)c(-c2ccnc(NC(=O)c3ccccc3)c2)s1`, the cell proliferation was 98.4. Molecule `CNCc1ccc(-c2[nH]c3cc(F)cc4c3c2CCNC4=O)cc1` has a cell proliferation of 99.8. `CCCCOc1c(C(=O)c2c(F)cc(C)cc2F)c[nH]c2nncc1-2` gave a cell proliferation of 92.2. Work on `CC[C@H](NC(=O)[C@H](C)NC)C(=O)N1C[C@@H](O)C[C@H]1Cc1c(-c2[nH]c3cc(F)ccc3c2C[C@@H]2C[C@H](O)CN2C(=O)[C@H](CC)NC(=O)[C@H](C)NC)[nH]c2cc(F)ccc12` [Birinapant] yielded a cell proliferation of 99.4. `O=C(/C=C/c1ccc(CN(CCO)CCc2c[nH]c3ccccc23)cc1)NO` [LAQ824 (Dacinostat)] showed a cell proliferation of 48.6. Molecule `COc1ccc(-n2c(SCCCN3C(=O)c4cccc5cccc(c45)C3=O)nnc2-c2ccncc2)cc1` has a cell proliferation of 104. With `CO[C@H]1C[C@@H]2CC[C@@H](C)[C@@](O)(O2)C(=O)C(=O)N2CCCC[C@H]2C(=O)O[C@H]([C@H](C)C[C@@H]2CC[C@@H](O)[C@H](OC)C2)CC(=O)[C@H](C)/C=C(\C)[C@@H](O)[C@@H](OC)C(=O)[C@H](C)C[C@H](C)/C=C/C=C/C=C/1C` [Rapamycin (Sirolimus)] the cell proliferation was 60.3.
